Test results reported in PubChem BioAssay (NCATS).
Results filed as inconclusive are left out. The source made the active and inactive calls. Unless noted, how the calls were made is not given here.

Key:
[1] = qHTS Assay for Identifying Gametocytocidal Compounds (AID 743244; active means well fitted curve in the direction sought with a large enough effect; an effect the other way counts as inactive or inconclusive;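 further: on the % scale 0 is the no-effect control and ±100 the full control effect; actives lower the fluorescent signal which means gametocytes are killed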); conditions: P. falciparum 3D7 stage III-V gametocytes, alamarBlue, 72 h; max response: stronger effect = lower value
Summary of the method: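 In this qHTS viability screen, late-stage 3D7 gametocytes are incubated with compound for 72 h, then with alamarBlue for 24 h; reduced resorufin fluorescence marks killing.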

[2] = qHTS profiling for inhibitors of Plasmodium falciparum (3D7) proliferation (AID 743322);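 further: infected erythrocytes exposed to compound for 72 h before lysis; 100% = DMSO vehicle wells and 0% = 0.29 µM artemisinin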; conditions: P. falciparum 3D7 proliferation; at 28.7 µM (top of the series) unless noted
Summary of the method: (§1)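 Erythrocytes infected with P. falciparum (0.3% parasitemia, 2.5% hematocrit) incubated with compounds 72 h at 37 C, 5% CO2. Lysis with saponin/Triton buffer containing SYBR Green I, overnight at room temperature in the dark; DNA fluorescence (485/535 nm) normalised to 0.29 uM artemisinin and DMSO.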

[3] = qHTS profiling for inhibitors of Plasmodium falciparum (DD2) proliferation (AID 743323); conditions: lower = more inhibition; at 28.7 µM (top of the series) unless noted
Summary of the method: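 Parasite DNA quantified by SYBR Green fluorescence (ex 485, em 535 nm) after saponin/Triton lysis and overnight dark incubation. Cultures: 0.3% parasitemia, 2.5% hematocrit, 72 h, 37 C; data scaled between DMSO and 0.29 uM artemisinin.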

[4] = qHTS profiling for inhibitors of Plasmodium falciparum (HB3) proliferation (AID 743324; active means well fitted curve in the direction sought with a large enough effect; an effect the other way counts as inactive or inconclusive;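 further: 100% = DMSO vehicle wells and 0% = artemisinin-treated control wells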); conditions: Plasmodium falciparum HB3 blood-stage proliferation; at 28.7 µM (top of the series) unless noted
Summary of the method: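 P. falciparum HB3 grown in erythrocytes (0.3% parasitemia, 2.5% hematocrit final) with compound for 72 h at 37 C, 5% CO2. Parasite DNA detected by SYBR Green after saponin/triton lysis overnight; normalized to 0.29 uM artemisinin and DMSO.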

[5] = qHTS profiling of the MIPE4 collection as inhibitors of Plasmodium falciparum (3D7) proliferation (AID 743344);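 further: scaled between DMSO vehicle wells and 0.29 µM artemisinin as full inhibition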; conditions: P. falciparum 3D7 in erythrocytes, SYBR Green DNA fluorescence, 72 h; at 28.5 µM (top of the series) unless noted
Summary of the method: as §1

[6] = qHTS profiling of the MIPE4 collection as inhibitors of Plasmodium falciparum (DD2) proliferation (AID 743345); conditions: P. falciparum Dd2 in erythrocytes, SYBR Green DNA, 72 h; at 28.5 µM (top of the series) unless noted
Summary of the method: as §1

[7] = qHTS profiling of the MIPE4 collection as inhibitors of Plasmodium falciparum (DD2) proliferation (Rep 2) (AID 743346); conditions: P. falciparum Dd2 in erythrocytes, SYBR Green DNA, 72 h; at 28.5 µM (top of the series) unless noted
Summary of the method: as §1

[8] = qHTS profiling of the MIPE4 collection as inhibitors of Plasmodium falciparum (HB3) proliferation (AID 743347);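 further: plate controls were DMSO vehicle wells for no effect and artemisinin wells for full effect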; conditions: P. falciparum HB3 in erythrocytes, SYBR Green DNA, 72 h; at 28.5 µM (top of the series) unless noted
Summary of the method: as §1

[9] = Cell Proliferation Assay Versus the ED40515 IL2 Dependent ATL cell lines (AID 1053195; calls by dose curve); conditions: ED40515 IL2-dependent ATL cells
Summary of the method: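 IL2-dependent ED40515 ATL cells grown with IL2, 1000 cells/well in phenol red-free RPMI + 5% FBS, exposed 48 hours at 37C. Viability by CellTiter-Glo luminescence after 15 min at RT; 9.2 uM bortezomib as control.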

[10] = High-throughput drug toxicity screening in the BPDCN cell line Gen2.2 (AID 1224824); conditions: Gen2.2 BPDCN cells; at 45.8 µM (top of the series) unless noted;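 further: cells exposed to compounds for 48 h before reading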
Summary of the method: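 Gen2.2 cells (500/well) in phenol red-free RPMI with 10% FBS were exposed to compounds for 48 h at 37 °C, 5% CO2. Viability was read by CellTiter-Glo luminescence and normalized to DMSO (100%) and 9.2 uM bortezomib (0%).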

[11] = High-throughput drug toxicity screening in the BPDCN cell line Cal-1 (AID 1224825); conditions: Cal-1 BPDCN cell viability, qHTS; at 45.8 µM (top of the series) unless noted
Summary of the method: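 Cal-1 cells, 500 per well in phenol-red-free RPMI with 10% FBS, exposed to compounds for 48 hours at 37C, 5% CO2. Viability read by CellTiter-Glo luminescence; percent activity normalized to DMSO (100%) and 9.2 uM bortezomib final (0%).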

[12] = qHTS assay for measurement of the activity of small molecule inhibitors on Zika virus induced Caspase-3 activity in human iPSC derived neural progenitor cells (hNPCs) (AID 1224857; active means well fitted curve in the direction sought with a large enough effect; an effect the other way counts as inactive or inconclusive; further: % of control where 0% means no effect; nearly all actives have a fitted effect of over 65% in size)
Summary of the method: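 In medium with heparin 2 ug/ml and cyclopamine 2 uM, hNPCs (350 cells/well) received compound for one hour and then Zika virus at 2 FFU/cell; caspase activity was measured by Caspase-Glo 3/7 luminescence 6 h post-infection.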

[13] = qHTS assay for measurement of the activity of small molecule inhibitors on Zika virus induced Caspase-3 activity in human astrocytoma cells (AID 1224859; active means well fitted curve in the direction sought with a large enough effect; an effect the other way counts as inactive or inconclusive;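 further: plate controls were ZIKV-infected untreated cells for no effect and uninfected cells for full effect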)
Summary of the method: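 A cell-based luminescent caspase-3/7 assay used SNB-19 cells infected with ZIKV (2 FFU/cell) for 6 h following 1 h compound pretreatment.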

[14] = qHTS Screen of the MIPE 4.0 Collection Against Ewings Sarcoma (RDES) (AID 1259252; active means well fitted curve in the direction sought with a large enough effect; an effect the other way counts as inactive or inconclusive; further: potency means the concentration at half of the fitted maximal effect; nearly all actives have a fitted effect of over 35% in size)
Summary of the method: (§2)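 Viability screen: 48 h incubation at 37C, 95% humidity, 5% CO2 with serially titrated compound, followed by CellTiter-Glo readout.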

[15] = qHTS Screen of the MIPE 4.0 Collection Against Ewings Sarcoma (TC71) (AID 1259253; active means well fitted curve in the direction sought with a large enough effect; an effect the other way counts as inactive or inconclusive; further: potency means the concentration at half of the fitted maximal effect; nearly all actives have a fitted effect of over 40% in size)
Summary of the method: as §2

[16] = qHTS Screen of the MIPE 4.0 Collection Against Ewings Sarcoma (EW8) (AID 1259255; active means well fitted curve in the direction sought with a large enough effect; an effect the other way counts as inactive or inconclusive; further: potency means the concentration at half of the fitted maximal effect; nearly all actives have a fitted effect of over 35% in size)
Summary of the method: as §2

[17] = Cell Proliferation Assay Versus the ED40515 IL2 Independent ATL cell lines (AID 1053194; calls by dose curve); conditions: ED40515 IL2-independent ATL cells
Summary of the method: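 Log-phase ED40515 cells grown without IL-2, 1000 cells/well in phenol red-free RPMI with 5% FBS, exposed to drugs 48 h at 37C. Viability read as CellTiter-Glo luminescence after 15 min at RT; DMSO and 9.2 uM bortezomib as controls.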

Structure (SMILES)	max response [1]	remaining parasite growth % (stronger effect = lower value) [2]	activity, percent of control [3]	remaining proliferation (% of control), lower = more inhibition [4]	parasite growth, % of DMSO control [5]	parasite growth remaining, % of DMSO control (lower = more inhibition) [6]	parasite growth, % of control (lower = inhibition) [7]	growth, % of control [8]	Potency [9]	cell viability, % of control (lower = more cytotoxic) [10]	viability (% of control) [11]	Potency [12]	Potency [13]	Potency [14]	Potency [15]	Potency [16]	Potency [17]
Cc1cc(-c2ccc(CC(=O)Nc3ccc(-c4cccnc4)cc3)cc2)ccn1	17.3% (inactive)	75%	88.9%	6.55%	32.3%	95.7%	110%	63.6%	4.18 µM (active)	255%	20.4%	inactive	inactive	20.9 µM (active)	16.6 µM (active)	18.7 µM (active)	–
COc1ccc2c3n(c(=NC(=O)c4cccnc4)nc2c1OC)CCN3	-25% (inactive)	0.12%	12.2%	1.47%	5.7%	10.1%	7.17%	3.38%	4.18 µM (active)	9.57%	12.7%	inactive	inactive	2.09 µM (active)	10.5 µM (active)	20.9 µM (active)	–
Cc1ccc(-n2nc(C(C)(C)C)cc2NC(=O)Nc2ccc(OCCN3CCOCC3)c3ccccc23)cc1	–	24.3%	14.4%	5.8%	29.4%	84.5%	31.6%	72.4%	–	240%	64.8%	–	inactive	29.6 µM (active)	20.9 µM (active)	–	26.4 µM (active)
